From PubChem BioAssay AID588849 (Broad Institute, 2011)
Potency and affinity values are given separately.

The compounds below were run against CAAX prenyl protease 2 (Homo sapiens) (UniProt Q9Y256) (assay: inhibition of Ras-converting CAAX protease Rce1 – biochemical, yeast membranes, quenched-peptide fluorescence, cherry-pick, dose response (AID 588849)). Details: yeast membrane fractions expressing human Rce1, quenched-peptide fluorescence, 4 h; series mostly up to 10 µM; activity change, negative = inhibition: at the top concentration; call rule not given here.
Chain of CAAX prenyl protease 2 (Homo sapiens) (Q9Y256 whole entry, looked up): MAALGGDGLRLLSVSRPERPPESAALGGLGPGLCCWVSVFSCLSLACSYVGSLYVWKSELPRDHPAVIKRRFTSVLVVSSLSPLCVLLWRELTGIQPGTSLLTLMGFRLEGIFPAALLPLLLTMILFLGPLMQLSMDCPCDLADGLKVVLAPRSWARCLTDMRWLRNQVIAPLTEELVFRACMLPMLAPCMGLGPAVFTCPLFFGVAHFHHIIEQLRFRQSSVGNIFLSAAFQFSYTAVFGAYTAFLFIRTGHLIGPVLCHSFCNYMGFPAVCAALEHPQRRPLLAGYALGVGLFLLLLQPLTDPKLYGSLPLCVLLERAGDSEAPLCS

Activity change, negative = inhibition, inactive:
COc1cccc(-c2ccc(-c3noc(-c4ccccc4F)n3)c(OC)n2)c1 0.294%
Cc1ccccc1NS(=O)(=O)c1ccc(C(=O)NCC(c2ccccc2)N(C)C)cc1 (centres undefined) -1.78%
CCn1cc(/C=C(\NC(=O)c2ccccc2F)C(=O)N2CCOCC2)c2ccccc21 6.21%
CCCCOc1ccc(Cc2c(COCC)[nH]c(=S)[nH]c2=O)cc1 -12.1%
CC1=C(C(=O)OCc2ccccc2)C(c2ccc(-c3ccccc3)cc2)NC(=O)N1CCCC(=O)O (centres undefined) -4.91%
COc1cccc(-c2csc(N3CCN(C(=O)NC45CC6CC(CC(C6)C4)C5)CC3)n2)c1 -19.7%
CCN(CC)CCN(C(=O)c1cc2ccccc2cc1OC)c1nc2ccc(F)cc2s1 -25.1%
COc1ccc(-c2cc(C(F)(F)F)nc(SCC(=O)NCc3cnn(C)c3C)n2)cc1OC -20.2%
COc1ccc(CN2CCN(C(c3ccc(F)cc3)c3ccc(F)cc3)CC2)c(OC)c1OC -15.4%
COc1cc(C(=O)OCC(=O)Nc2ccc(SC(F)F)cc2)cc(OC)c1OC -11.7%
O=C(CSc1n[nH]c(-c2ccc(S(=O)(=O)N3CCCCC3)cc2)n1)Nc1nccs1 -21.8%
Cc1ccc2nc(N(CCN(C)C)C(=O)c3ccc4ccccc4c3)sc2c1 -9.24%
CC1CCc2c(sc(NC(=O)COC(=O)c3ccccc3NCc3ccco3)c2C#N)C1 (centres undefined) 51.9%
CC(C)c1ccc(/C=C2\SC(=S)N(CCC(=O)NCCCn3ccnc3)C2=O)cc1 -5.37%
COCCNc1nc(N)c([N+](=O)[O-])c(N2CCCCCC2)n1 6.94%
CCn1nc(C)cc1C(=O)NC1CC(C)(C)Cc2c1cnn2-c1cccc(F)c1 (centres undefined) 3.87%
Cc1ccc(C(=O)c2c3ccc(C(F)(F)F)cc3nn2CCC(N)=O)cc1 5.68%
COc1ccc(C2Nc3ccccc3C(=O)N2Cc2ccccc2)cc1COc1ccccn1 (centres undefined) 63.7%
Oc1c(N=NC(=S)Nc2ccccc2F)c2ccccc2n1Cc1ccccc1F -11.4%
Cc1cc(C)n2nc(CC(=O)NNC(=O)c3ccc(N(C)C)cc3)nc2n1 -12.3%
COc1cc2c(cc1OC)C(C)N(C(=O)CCNC(=O)c1ccccc1)CC2 (centres undefined) -20%
COCCCNC(=O)c1cc2cc3cc(OC)ccc3nc2o1 32.3%
CC(C)[C@H](NC(=O)OCc1ccccc1)C(=O)OCC(=O)Nc1c(F)cccc1F -6.6% [at 3.5 µM]
O=C(NCCc1cccnc1)c1cc(COc2ccc(F)cc2Cl)on1 15.2%
Nc1nc2c(ncn2COC(CO)CO)c(=O)[nH]1 7.69%
C/C(=N\NC(=O)c1ccc(Br)cc1)c1cccc(NC(=O)c2cccnc2)c1 -8.93%
COc1cc2ccccc2cc1C(=O)N(CCN(C)C)c1nc2ccc(C)cc2s1 -32.8%
COc1ccc(Cc2nc3ccc(C(=O)N4CCCC4)cc3o2)cc1 -2.01%
CCCC(=O)N1CCN(c2ccc(NC(=O)c3cc4ccccc4o3)cc2Cl)CC1 -12%
COc1ccc(C(=O)/C=C/c2ccc(OC)cc2OC)c(O)c1 -13%
Cc1ccc(OCCn2c3ccccc3n3nc(C)c(=O)nc23)cc1 -0.872%
CCOc1ccc(-n2c(SCc3ccc([N+](=O)[O-])cc3)nnc2-c2ccc(OC)cc2)cc1 -8.97%
O=C(C[n+]1cc2ccccc2c2ccccc21)c1ccccc1 -26.3%
S=c1[nH]nc(-c2ccccc2)o1 -16.1%
CCCCOC(=O)Nc1nc(C)c(C(=O)OCC)s1 2.25%
O=C(CN1CCC(NC(=O)c2ccc(Br)cc2)CC1)NCc1cccs1 -4.21%
C=CCc1cccc(/C=N/NC(=O)COc2ccc(-n3cnnn3)cc2)c1O 6.81% [at 3.5 µM]
O=C(O)c1ccc2cccc(Cl)c2c1O -8.94%
COc1ccccc1CC(=O)Nc1ccc2c(C)cc(=O)oc2c1 -14% [at 3.5 µM]
